These results are taken from ChEMBL document CHEMBL4513143, “CO-ADD screening of University of Natural Resources and Life (Austria) compounds”.

The subject of one experiment is Klebsiella pneumoniae. Conditions: Concentration 32 ug.mL-1; ASSAY_TEST Inhibition of Bacterial Growth; detection method Absorption (OD600); MEDIA CAMHB; plate type 384well; NBS; CORNING #3640; time 18 hr.
For another experiment, the system named is Candida albicans. Conditions: 32 ug/mL.
The subject of another experiment is Cryptococcus neoformans. Conditions: Concentration 32 ug.mL-1; ASSAY_TEST Inhibition of Fungal Growth; detection method Resazurin; Absorption (OD600-OD570); plate type 384well; NBS; CORNING #3640.

Structures are written as SMILES. Entries with a potency or affinity are not part of this list.

What is called Inhibition is the drop in the measured response relative to a control, in per cent. `CC(=O)CC1O[C@H]([C@@H](O)CO)[C@@H](O)[C@H](O)[C@@H]1O` (stereo not given in full): the Inhibition with Klebsiella pneumoniae is 30.36%; in the experiment with Candida albicans it was -0.45%; with Cryptococcus neoformans it was -7.35%.
With `CCN(CC)CC.C[C@H](CC1O[C@H]([C@H](O)CO)[C@@H](O)[C@H](O)[C@@H]1O)OP(=O)(O)OC[C@H]1O[C@@H](n2cnc3c(N)ncnc32)[C@H](O)[C@@H]1O` (stereo not given in full), the Inhibition in the experiment on Klebsiella pneumoniae was 32.34%; with Candida albicans, 2.8%; with Cryptococcus neoformans, -3.79%.
`OC[C@@H](O)[C@H]1OC(O)C[C@@H](O)[C@@H]1O` (stereo not given in full): the results for the Inhibition with Klebsiella pneumoniae, in the experiment with Candida albicans and in the experiment on Cryptococcus neoformans were 30.82%, 4.53% and -12.95%, respectively.
Turning to `CCN(CC)CC.O=P(O)(O)OC1C[C@@H](O)[C@H](O)[C@@H]([C@H](O)CO)O1` (stereo not given in full), the results for the Inhibition with Klebsiella pneumoniae, in the experiment on Candida albicans and with Cryptococcus neoformans were 34.69%, 2.93% and -6.2%, respectively.
With `CCN(CC)CC.C[C@H](CC1O[C@H]([C@@H](O)CO)[C@@H](O)[C@H](O)[C@@H]1O)OP(=O)(O)OC[C@H]1O[C@@H](n2cnc3c(N)ncnc32)[C@H](O)[C@@H]1O` (stereo not given in full), the Inhibition is 21.04% in the experiment on Klebsiella pneumoniae, -0.71% in the experiment on Candida albicans and -12.97% in the experiment with Cryptococcus neoformans.
`CCN(CC)CC.C[C@@H](CC1O[C@H]([C@@H](O)CO)[C@@H](O)[C@H](O)[C@@H]1O)OP(=O)(O)O` (stereo not given in full): the Inhibition in the experiment on Klebsiella pneumoniae is 41.76%; with Candida albicans, 0.34%; with Cryptococcus neoformans, -7.83%.
With `CCN(CC)CC.C[C@H](CC1O[C@H]([C@@H](O)CO)[C@@H](O)[C@H](O)[C@@H]1O)OP(=O)(O)O` (stereo not given in full), the Inhibition is 38.35% with Klebsiella pneumoniae, 1.33% with Candida albicans and -5.02% with Cryptococcus neoformans.
Consider `CCN(CC)CC.C[C@@H](CC1O[C@H]([C@H](O)CO)[C@@H](O)[C@H](O)[C@@H]1O)OP(=O)(O)OC[C@H]1O[C@@H](n2cnc3c(N)ncnc32)[C@H](O)[C@@H]1O` (stereo not given in full), for which the Inhibition in the experiment with Klebsiella pneumoniae is 9.8%; in the experiment with Candida albicans it was -0.9%; in the experiment with Cryptococcus neoformans, -12.32%.
`N.O=C(O)C1(O)C[C@@H](O)[C@H](O)[C@@H]([C@@H](O)CO)O1` (stereo not given in full): the Inhibition with Klebsiella pneumoniae is 28.17%; in the experiment with Candida albicans, 3.34%; in the experiment on Cryptococcus neoformans it was -12.91%.
Turning to `CCN(CC)CC.C[C@@H](CC1O[C@H]([C@@H](O)CO)[C@@H](O)[C@H](O)[C@@H]1O)OP(=O)(O)OC[C@H]1O[C@@H](n2cnc3c(N)ncnc32)[C@H](O)[C@@H]1O` (stereo not given in full), the figures for the Inhibition with Klebsiella pneumoniae, in the experiment with Candida albicans and in the experiment with Cryptococcus neoformans were 27.9%, 0.32% and -9%, respectively.
